In the library only some 2.3% were active in any assay of this set; here they are far more common.
mIDH1 inhibitor: qHTS for Inhibitors of mutant isocitrate dehydrogenase 1 (IDH1): qHTS. actives 0.093% (n = 390,000). Potency, µM (doses to about 76.6 µM), inactives show at the top dose activity change, negative = inhibition, most hits filed as inhibitors. IDH1-R132H enzyme, NADPH consumption, diaphorase/resazurin fluorescence. AID 602179, 2012. Isocitrate dehydrogenase [NADP] cytoplasmic (Homo sapiens), O75874; also: potency is read from the fitted curve at half-maximal effect; % is scaled to controls: 0 for no effect and ±100 for the full control effect; nearly all actives have a fitted effect of over 65% in size
Target sequence (O75874 whole entry R132H, stated change not applied): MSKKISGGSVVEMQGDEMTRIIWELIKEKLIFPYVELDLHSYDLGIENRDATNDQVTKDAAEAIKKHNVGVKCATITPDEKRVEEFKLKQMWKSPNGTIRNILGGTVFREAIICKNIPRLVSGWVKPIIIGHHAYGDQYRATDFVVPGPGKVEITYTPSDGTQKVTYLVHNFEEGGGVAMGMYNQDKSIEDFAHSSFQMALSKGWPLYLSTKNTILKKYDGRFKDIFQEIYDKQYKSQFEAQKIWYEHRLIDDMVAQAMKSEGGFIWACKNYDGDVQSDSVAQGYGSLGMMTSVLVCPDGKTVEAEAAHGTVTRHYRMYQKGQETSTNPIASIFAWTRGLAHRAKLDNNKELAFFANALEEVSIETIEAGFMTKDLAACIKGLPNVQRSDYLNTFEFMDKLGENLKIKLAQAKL
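IDH1-R132H (0.5 ug/mL) preincubated 30 min with compound, then NADPH (0.016 mM) and alpha-KG (2 mM) added; 80 min at RT, pH 7.5. Remaining NADPH coupled via diaphorase/resazurin to fluorescence (540/590 nm); concentration-response curves normalized to no-enzyme control.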
Anesthetic bind: qHTS Assay for Identification of Novel General Anesthetics. Ferritin light chain (Equus caballus), P02791. apoferritin/1-aminoanthracene competitive binding, fluorescence. Potency, µM (highest dose often 77.5 µM), for the others: at the top dose activity change, negative = displacement, actives largely listed as inhibitors. actives 0.074% (n = 350,000). AID 485281, 2010; also: potency is read from the fitted curve at half-maximal effect; % is scaled to controls: 0 for no effect and ±100 for the full control effect; nearly all actives have a fitted effect of over 20% in size
Target sequence (P02791 2-175 limits assumed): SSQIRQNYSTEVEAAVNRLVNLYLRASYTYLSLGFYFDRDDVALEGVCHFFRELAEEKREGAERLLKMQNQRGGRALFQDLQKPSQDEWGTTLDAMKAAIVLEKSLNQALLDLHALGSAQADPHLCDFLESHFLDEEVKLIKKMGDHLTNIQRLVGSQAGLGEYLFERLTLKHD
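Steps: apoferritin (10 uM) was premixed with half-saturated 1-AMA in PBS, compounds were pin-transferred, plates stood 10 min at room temperature, fluorescence was read at 380/535 nm, and curves were fitted with a Hill equation.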
Giardia killer: Small Molecules that selectively kill Giardia lamblia: qHTS. actives 0.15% (n = 340,000). Giardia lamblia trophozoite viability. AID 540267, 2011. activity change, % at 7.66 µM, hits read low; in the data active = activity change below about -80%; inconclusive = between about -30% and that limit;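 also: parasites exposed to compound for two days anaerobically before the ATP read; % is scaled to controls: 0 for no effect and ±100 for the full control effect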
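Luminescent ATP signal served as the viability read-out, measured 15-30 min after adding ATP detection reagent to trophozoites that had been incubated with compounds for 48 hrs at 37 deg C anaerobically at 100 cells/well.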
Nrf2 activator: qHTS of Nrf2 Activators. AREc32 ARE-luciferase reporter (MCF7-derived line), luminescence, 24 h. Potency, µM (doses to about 46.1 µM), inactives show top-dose activation, usual class: activators. actives 0.31% (n = 410,000). AID 624171, 2012; also: potency is read from the fitted curve at half-maximal effect; % of control where 0% means no effect; nearly all actives have a fitted effect of over 65% in size
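Luminescent ARE reporter assay in AREc32_Fluc cells: overnight plating at 37 deg C, 24 hr compound incubation, Steady-Glo added, 30 min RT before reading.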
Nrf2 inh: Nrf2 qHTS screen for inhibitors; A549 ARE-Fluc reporter, luciferase luminescence, 18-24 h; actives 2.1% (n = 360,000); AID 504444, 2011; Potency, µM (highest dose often 46 µM), for inactives: at the highest dose activity change, negative = inhibition, actives largely listed as inhibitors; also: potency is read from the fitted curve at half-maximal effect; % is scaled to controls: 0 for no effect and ±100 for the full control effect; nearly all actives have a fitted effect of over 60% in size
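A549 ARE_Fluc cells, 5000/well, 5% FBS OPTI-MEM; compounds in dose-response, 18-24 h at 37 °C/5% CO2; CellTiter-Fluor viability read (Ex 405/Em 525), then BugLite luciferase luminescence = Nrf2 activity.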
A549 tox: Nrf2 qHTS screen for inhibitors: counterscreen for cytotoxicity | actives 0.16% (n = 390,000) | AID 504648, 2011 | Potency, µM (series often up to 46 µM), for the others: at the highest dose activity change, negative = cytotoxicity, hits mostly inhibitors | A549 ARE-Fluc cells, CellTiter-Fluor viability, 18-24 h; also: potency is read from the fitted curve at half-maximal effect; % is scaled to controls: 0 for no effect and ±100 for the full control effect
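A549 ARE_Fluc cells in 5% FBS OPTI-MEM were exposed to compounds in concentration-response for 18-24 h at 37 deg C. Viability was read by CellTiter-Fluor fluorescence (Ex 405/Em 525) after 30 min, before the luciferase read.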
An asterisk follows results filed as active. Unless noted, calls follow the shape of the dose curve; as a rule, active = well fitted curve in the direction sought with a large enough effect; inconclusive = small, poorly fitted or top-dose-only effect, or another doubt; inactive = no such curve, though single readings can be large; an effect the other way counts as inactive or inconclusive.

What do the screens show for `CN(C)C(=O)NC1CCCCCCC1`?
Anesthetic bind: -11%

What do the screens show for `Cn1nc(C(F)(F)F)c2cc(C(=O)Nc3ccc(F)c(Cl)c3)sc21`?
mIDH1 inhibitor: -4%; Anesthetic bind: -8%; Giardia killer: 3; Nrf2 activator: -1%; Nrf2 inh: 13µM*; A549 tox: -8%

Results for Cc1cc(N2CCCC(C(=O)Nc3cccc(Cl)c3)C2)n2ncnc2n1 (configuration not stated) ?
mIDH1 inhibitor: 9%; Anesthetic bind: -10%; Giardia killer: 5; Nrf2 activator: 0%; Nrf2 inh: -18%; A549 tox: 1%

How did CCCn1nc(NC(=O)c2cccs2)c2cc3cc(C)ccc3nc21 do in these assays?
mIDH1 inhibitor: -3%; Anesthetic bind: 7%; Giardia killer: 13; Nrf2 activator: 2%; Nrf2 inh: 16µM*; A549 tox: -16%

What do the screens show for `C=CCOC(=O)C1=C(C)NC(SCC(N)=O)=C(C#N)C1c1ccc(C)cc1` (configuration not stated)?
mIDH1 inhibitor: -3%; Anesthetic bind: 4%; Giardia killer: 22; Nrf2 activator: 0%; Nrf2 inh: 13%; A549 tox: -1%

How did Cc1ccc(-c2nc(CS(=O)CC(=O)N3CCN(c4cccc(Cl)c4)CC3)c(C)o2)cc1 (configuration not stated) do in these assays?
mIDH1 inhibitor: 17%; Anesthetic bind: 181%; Nrf2 activator: 3%; Nrf2 inh: 23µM*; A549 tox: inconclusive

Results for CC(=O)N1c2ccc(S(=O)(=O)N3CCC(C(=O)Nc4cccc(F)c4)CC3)cc2CC1C (configuration not stated) ?
mIDH1 inhibitor: -4%; Anesthetic bind: -15%; Giardia killer: 1; Nrf2 activator: 2%; Nrf2 inh: 16µM*; A549 tox: -9%

What do the screens show for `COc1ccc(Cl)cc1N(CC(=O)NCc1ccccn1)S(=O)(=O)c1ccc(C)cc1`?
mIDH1 inhibitor: 8%; Nrf2 activator: 0%

Results for COc1ccccc1C1CC(c2cccs2)=NN1C(=O)CCC(=O)O (configuration not stated) ?
mIDH1 inhibitor: -5%; Anesthetic bind: -1%; Giardia killer: 0; Nrf2 activator: 5%; Nrf2 inh: -11%; A549 tox: 0%

How did O=C(Nc1ccc(Cl)c(Cl)c1)Nc1ccc(N2CCCC2)c(S(=O)(=O)Nc2ccccc2Cl)c1 do in these assays?
mIDH1 inhibitor: 4%; Anesthetic bind: 5%; Giardia killer: 24; Nrf2 activator: 0%; Nrf2 inh: 13µM*; A549 tox: inconclusive

How did COc1ccc(NC(=O)CSc2nc3sc(C)cc3c(=O)n2C)cc1 do in these assays?
mIDH1 inhibitor: -2%; Anesthetic bind: -3%; Giardia killer: 14; Nrf2 activator: 0%; Nrf2 inh: -8%; A549 tox: -16%

Results for Cc1ccc(Cn2ncc3c(N4CCN(Cc5ccc(Cl)cc5)CC4)ncnc32)cc1 ?
mIDH1 inhibitor: -3%; Anesthetic bind: -16%; Giardia killer: -16; Nrf2 activator: 1%; Nrf2 inh: 8.2µM*; A549 tox: -14%

Results for CC(=O)N1CC(C)Sc2ccc(S(=O)(=O)NCCc3ccc(C)cc3)cc21 (configuration not stated) ?
mIDH1 inhibitor: 8%; Anesthetic bind: -11%; Giardia killer: -6; Nrf2 activator: 0%; Nrf2 inh: 7.3µM*; A549 tox: -11%

How did NCCCn1c(C(=O)c2cc(Cl)c(N)c(Cl)c2)c2ccc([N+](=O)[O-])cc2[n+]1[O-] do in these assays?
mIDH1 inhibitor: -4%; Giardia killer: inconclusive; Nrf2 activator: inconclusive; Nrf2 inh: 157%; A549 tox: 18µM*

Results for C=CCNC(=S)N/N=C(\C)c1ccccn1 ?
mIDH1 inhibitor: 1%; Anesthetic bind: -7%; Giardia killer: -5; Nrf2 activator: inconclusive; Nrf2 inh: 0.58µM*; A549 tox: inconclusive

How did Clc1cccc(OCc2nc(-c3ccncc3)n[nH]2)c1 do in these assays?
mIDH1 inhibitor: -4%; Anesthetic bind: -15%; Giardia killer: -14; Nrf2 activator: 0%; Nrf2 inh: 21µM*; A549 tox: -1%

What do the screens show for `COC(=O)[C@@H]1C[C@@H]2CC[C@@H](O)C[C@@H]2N1Cc1ccc(N2CCOCC2)cc1`?
Anesthetic bind: -16%

How did Cc1ccc(NCc2ccc([N+](=O)[O-])s2)cc1 do in these assays?
mIDH1 inhibitor: 6%; Anesthetic bind: 16µM*; Giardia killer: -3; Nrf2 activator: 11%; Nrf2 inh: 2%; A549 tox: -8%

What do the screens show for `Cn1ncc2c(NCc3cccc(Cl)c3)ncnc21`?
mIDH1 inhibitor: -1%; Anesthetic bind: 54%; Nrf2 activator: 3%; A549 tox: 12%

What do the screens show for `Cc1ccc(NC(=O)CN2C(=O)CSc3ccc(S(=O)(=O)N4CCCC4)cc32)c(C)c1`?
mIDH1 inhibitor: -4%; Anesthetic bind: 8%; Nrf2 activator: 0%; Nrf2 inh: -17%; A549 tox: -1%

How did Cc1ccc2oc(C(Cl)(Cl)Cl)cc(=O)c2c1 do in these assays?
mIDH1 inhibitor: 0%; Anesthetic bind: -21%; Giardia killer: 13; Nrf2 activator: 22µM*; Nrf2 inh: 1%; A549 tox: inconclusive

What do the screens show for `COc1ccc(CCN(C)c2ccc(S(=O)(=O)N3CCCC3)cc2[N+](=O)[O-])cc1OC`?
mIDH1 inhibitor: 3%; Anesthetic bind: -15%; Giardia killer: 29; Nrf2 activator: 4%; Nrf2 inh: inconclusive; A549 tox: -20%

How did Clc1cccc(-c2ccc3ncnc(NCc4cccs4)c3c2)c1 do in these assays?
Giardia killer: 41; Nrf2 activator: 4%; Nrf2 inh: inconclusive; A549 tox: -2%

How did Cc1cc([N+](=O)[O-])ccc1NCc1ccccc1 do in these assays?
mIDH1 inhibitor: 4%; Anesthetic bind: 11µM*; Giardia killer: 19; Nrf2 activator: 4%; Nrf2 inh: 18µM*; A549 tox: inconclusive

What do the screens show for `Cc1cc(=O)n2nc(-c3ccccc3)sc2c1C#N`?
mIDH1 inhibitor: -2%; Anesthetic bind: -9%; Giardia killer: -11; Nrf2 activator: 2.2µM*; Nrf2 inh: 16%; A549 tox: -11%

How did Cc1cc(S(=O)(=O)NC2CCCCC2)ccc1-n1cnnn1 do in these assays?
mIDH1 inhibitor: 1%; Anesthetic bind: -4%; Giardia killer: -12; Nrf2 activator: -1%; Nrf2 inh: 12µM*; A549 tox: -6%

How did Cc1cc(C)c2c(NC(=O)c3ccccc3)c(C(=O)Nc3ccc(F)cc3)sc2n1 do in these assays?
mIDH1 inhibitor: -19%; Anesthetic bind: -8%; Nrf2 activator: 0%; A549 tox: 0%
